# Assay results as given in paper PMC8384837, “Expanding the binding specificity for RNA recognition by a PUF domain”.
# Assays:
# Assay in all cases: yeast three-hybrid, YBZ-1, SC-Leu-His + 0.5 mM 3-AT, 4 days
# Details in all cases: tags: N-Gal4 AD-HA kept; label: inside an RPR1-promoter hybrid RNA with tandem MS2 sites; ssRNA
# [1] = target: PUM1 PUF domain R5-QRL (Homo sapiens, UniProt Q14671 828-1176, C1007Q;Q1011L)
# Summary of the method: (§1)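 The interaction score is the log change in how often each variant appears, from input to selection. Frequencies came from PCR-amplified, Illumina-sequenced repeat regions of Pumilio-1 PUF domain libraries grown in strain YBZ-1 (LexA–MS2 coat fusion, HIS3 reporter) alongside matching RNA elements. Input plates were SC-Leu and selection plates were SC-Leu-His + 0.5 mM 3-AT, each for four days, and the log2 calculation used a pseudocount of 1 where a variant was absent.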
# [2] = target: PUM1 PUF domain R7-QPR (Homo sapiens, UniProt Q14671 828-1176, S1079Q;N1080P;E1083R)
# Sequence of PUM1 PUF domain R7-QPR (Q14671 828-1176 S1079Q/N1080P/E1083R): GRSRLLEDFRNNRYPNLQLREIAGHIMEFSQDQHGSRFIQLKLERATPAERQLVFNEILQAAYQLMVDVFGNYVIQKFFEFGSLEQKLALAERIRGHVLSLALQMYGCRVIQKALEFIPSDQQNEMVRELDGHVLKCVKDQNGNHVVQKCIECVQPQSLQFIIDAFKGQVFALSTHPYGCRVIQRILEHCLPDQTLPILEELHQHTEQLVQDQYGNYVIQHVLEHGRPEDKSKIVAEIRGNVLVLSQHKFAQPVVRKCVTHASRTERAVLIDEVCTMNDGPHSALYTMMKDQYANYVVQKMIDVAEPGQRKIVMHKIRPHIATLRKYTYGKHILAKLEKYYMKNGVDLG
# Summary of the method: as §1
# [3] = target: PUM1 PUF domain R3-QRA (Homo sapiens, UniProt Q14671 828-1176, C935Q;Q939A)
# Sequence of PUM1 PUF domain R3-QRA (Q14671 828-1176 C935Q/Q939A): as the sequence (Q14671 828-1176 S1079Q/N1080P/E1083R) above, with C108Q, Q112A, Q252S, P253N, R256E counted along it
# Summary of the method: as §1
# [4] = target: PUM1 PUF domain R3-QRV (Homo sapiens, UniProt Q14671 828-1176, C935Q;Q939V)
# Sequence of PUM1 PUF domain R3-QRV (Q14671 828-1176 C935Q/Q939V): as the sequence (Q14671 828-1176 S1079Q/N1080P/E1083R) above, with C108Q, Q112V, Q252S, P253N, R256E counted along it
# Summary of the method: as §1
# [5] = target: PUM1 PUF domain R4-PFT (Homo sapiens, UniProt Q14671 828-1176, N971P;H972F;Q975T)
# Sequence of PUM1 PUF domain R4-PFT (Q14671 828-1176 N971P/H972F/Q975T): as the sequence (Q14671 828-1176 S1079Q/N1080P/E1083R) above, with N144P, H145F, Q148T, Q252S, P253N, R256E counted along it
# Summary of the method: as §1
# [6] = target: PUM1 PUF domain R5-LYA (Homo sapiens, UniProt Q14671 828-1176, C1007L;R1008Y;Q1011A)
# Sequence of PUM1 PUF domain R5-LYA (Q14671 828-1176 C1007L/R1008Y/Q1011A): as the sequence (Q14671 828-1176 S1079Q/N1080P/E1083R) above, with C180L, R181Y, Q184A, Q252S, P253N, R256E counted along it
# Summary of the method: as §1
# [7] = target: PUM1 PUF domain R8-RWQ (Homo sapiens, UniProt Q14671 828-1176, N1122R;Y1123W)
# Summary of the method: as §1
# [8] = target: PUM1 PUF domain R5-SRL (Homo sapiens, UniProt Q14671 828-1176, C1007S;Q1011L)
# Summary of the method: as §1
# [9] = target: PUM1 PUF domain R3-VCE (Homo sapiens, UniProt Q14671 828-1176, C935V;R936C;Q939E)
# Summary of the method: as §1
# [10] = target: PUM1 PUF domain R4-EWG (Homo sapiens, UniProt Q14671 828-1176, N971E;H972W;Q975G)
# Summary of the method: as §1
# [11] = target: T1, PUM1 PUF domain R6-LWR (Homo sapiens, UniProt Q14671 828-1176, N1043L;Y1044W;Q1047R)
# T1 sequence: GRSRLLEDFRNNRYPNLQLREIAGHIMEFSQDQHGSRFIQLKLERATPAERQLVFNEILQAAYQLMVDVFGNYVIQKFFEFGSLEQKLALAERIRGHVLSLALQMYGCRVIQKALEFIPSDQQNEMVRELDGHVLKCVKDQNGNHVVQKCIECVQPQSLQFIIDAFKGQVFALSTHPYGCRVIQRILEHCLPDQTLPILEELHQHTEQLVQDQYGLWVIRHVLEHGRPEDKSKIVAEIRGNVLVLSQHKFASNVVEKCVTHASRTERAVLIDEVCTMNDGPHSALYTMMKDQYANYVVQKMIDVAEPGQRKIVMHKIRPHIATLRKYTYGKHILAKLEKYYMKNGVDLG
# Summary of the method: as §1
# [12] = target: PUM1 PUF domain R8-SWK (Homo sapiens, UniProt Q14671 828-1176, N1122S;Y1123W;Q1126K)
# Summary of the method: as §1
# [13] = target: PUM1 PUF domain R8-IYV (Homo sapiens, UniProt Q14671 828-1176, N1122I;Q1126V)
# Summary of the method: as §1
# [14] = target: PUM1 PUF domain R8-MYR (Homo sapiens, UniProt Q14671 828-1176, N1122M;Q1126R)
# Summary of the method: as §1
# [15] = target: PUM1 PUF domain R3-GWF (Homo sapiens, UniProt Q14671 828-1176, C935G;R936W;Q939F)
# Summary of the method: as §1
# [16] = target: PUM1 PUF domain R1-HLR (Homo sapiens, UniProt Q14671 828-1176, S863H;R864L;Q867R)
# Summary of the method: as §1
# [17] = target: PUM1 PUF domain R3-LHH (Homo sapiens, UniProt Q14671 828-1176, C935L;R936H;Q939H)
# Sequence of PUM1 PUF domain R3-LHH (Q14671 828-1176 C935L/R936H/Q939H): as the sequence (Q14671 828-1176 S1079Q/N1080P/E1083R) above, with C108L, R109H, Q112H, Q252S, P253N, R256E counted along it
# Summary of the method: as §1
# [18] = target: PUM1 PUF domain R4-NNG (Homo sapiens, UniProt Q14671 828-1176, H972N;Q975G)
# Sequence of PUM1 PUF domain R4-NNG (Q14671 828-1176 H972N/Q975G): as the sequence (Q14671 828-1176 S1079Q/N1080P/E1083R) above, with H145N, Q148G, Q252S, P253N, R256E counted along it
# Summary of the method: as §1
# [19] = target: PUM1 PUF domain R4-DYI (Homo sapiens, UniProt Q14671 828-1176, N971D;H972Y;Q975I)
# Sequence of PUM1 PUF domain R4-DYI (Q14671 828-1176 N971D/H972Y/Q975I): as the sequence (Q14671 828-1176 S1079Q/N1080P/E1083R) above, with N144D, H145Y, Q148I, Q252S, P253N, R256E counted along it
# Summary of the method: as §1
# [20] = target: PUM1 PUF domain R4-YHA (Homo sapiens, UniProt Q14671 828-1176, N971Y;Q975A)
# Sequence of PUM1 PUF domain R4-YHA (Q14671 828-1176 N971Y/Q975A): as the sequence (Q14671 828-1176 S1079Q/N1080P/E1083R) above, with N144Y, Q148A, Q252S, P253N, R256E counted along it
# Summary of the method: as §1
# Sequence of PUM1 PUF domain R5-QRL (Q14671 828-1176 C1007Q/Q1011L): as the sequence (Q14671 828-1176 S1079Q/N1080P/E1083R) above, with C180Q, Q184L, Q252S, P253N, R256E counted along it
sequence,measurement,setting,value
GGCUAGAACUAGUGGAUCCCCCGGCGCCCGGCGGCUCGAGCCCGGGUAAGUGUGAAUAGUCUGCAUGCCGCCGGGCGCCAUGCCUGCAGGUCGACUCUAGAAAACAUG,binding signal,[1],3.22 log2 enrichment (interaction score)
GGCUAGAACUAGUGGAUCCCCCGGCGCCCGGCGGCUCGAGCCCGGGUAAGUCUAAAUAGUCUGCAUGCCGCCGGGCGCCAUGCCUGCAGGUCGACUCUAGAAAACAUG,binding signal,[2],1.84 log2 enrichment (interaction score)
GGCUAGAACUAGUGGAUCCCCCGGCGCCCGGCGGCUCGAGCCCGGGUAAGUGUAAUUAGUCUGCAUGCCGCCGGGCGCCAUGCCUGCAGGUCGACUCUAGAAAACAUG,binding signal,[3],2.85 log2 enrichment (interaction score)
same,binding signal,[4],2.73 log2 enrichment (interaction score)
GGCUAGAACUAGUGGAUCCCCCGGCGCCCGGCGGCUCGAGCCCGGGUAAGUGUAAAUAGUCUGCAUGCCGCCGGGCGCCAUGCCUGCAGGUCGACUCUAGAAAACAUG,binding signal,[5],5.31 log2 enrichment (interaction score)
same,binding signal,[6],3.54 log2 enrichment (interaction score)
same,binding signal,[1],3.37 log2 enrichment (interaction score)
same,binding signal,[7],6.33 log2 enrichment (interaction score)
same,binding signal,[8],3.16 log2 enrichment (interaction score)
same,binding signal,[9],2.11 log2 enrichment (interaction score)
same,binding signal,[10],3.6 log2 enrichment (interaction score)
same,binding signal,[11],5.05 log2 enrichment (interaction score)
same,binding signal,[12],5.34 log2 enrichment (interaction score)
same,binding signal,[13],2.36 log2 enrichment (interaction score)
same,binding signal,[14],4.65 log2 enrichment (interaction score)
same,binding signal,[15],5.35 log2 enrichment (interaction score)
GGCUAGAACUAGUGGAUCCCCCGGCGCCCGGCGGCUCGAGCCCGGGUAAGUGUAAAUCGUCUGCAUGCCGCCGGGCGCCAUGCCUGCAGGUCGACUCUAGAAAACAUG,binding signal,[16],3.24 log2 enrichment (interaction score)
GGCUAGAACUAGUGGAUCCCCCGGCGCCCGGCGGCUCGAGCCCGGGUAAGUUUAAAUAGUCUGCAUGCCGCCGGGCGCCAUGCCUGCAGGUCGACUCUAGAAAACAUG,binding signal,[2],5.06 log2 enrichment (interaction score)
GGCUAGAACUAGUGGAUCCCCCGGCGCCCGGCGGCUCGAGCCCGGGUAAGUGUAAAUUGUCUGCAUGCCGCCGGGCGCCAUGCCUGCAGGUCGACUCUAGAAAACAUG,binding signal,[16],2.68 log2 enrichment (interaction score)
GGCUAGAACUAGUGGAUCCCCCGGCGCCCGGCGGCUCGAGCCCGGGUAAGUGUAAGUAGUCUGCAUGCCGCCGGGCGCCAUGCCUGCAGGUCGACUCUAGAAAACAUG,binding signal,[17],5.47 log2 enrichment (interaction score)
same,binding signal,[3],3.67 log2 enrichment (interaction score)
same,binding signal,[4],3.59 log2 enrichment (interaction score)
same,binding signal,[9],3.08 log2 enrichment (interaction score)
GGCUAGAACUAGUGGAUCCCCCGGCGCCCGGCGGCUCGAGCCCGGGUAAGUGUACAUAGUCUGCAUGCCGCCGGGCGCCAUGCCUGCAGGUCGACUCUAGAAAACAUG,binding signal,[18],1.82 log2 enrichment (interaction score)
same,binding signal,[10],1.12 log2 enrichment (interaction score)
GGCUAGAACUAGUGGAUCCCCCGGCGCCCGGCGGCUCGAGCCCGGGUAAGUGUUAAUAGUCUGCAUGCCGCCGGGCGCCAUGCCUGCAGGUCGACUCUAGAAAACAUG,binding signal,[6],3.15 log2 enrichment (interaction score)
same,binding signal,[8],2.41 log2 enrichment (interaction score)
GGCUAGAACUAGUGGAUCCCCCGGCGCCCGGCGGCUCGAGCCCGGGUAAGUGUAUAUAGUCUGCAUGCCGCCGGGCGCCAUGCCUGCAGGUCGACUCUAGAAAACAUG,binding signal,[19],6.31 log2 enrichment (interaction score)
same,binding signal,[18],4.95 log2 enrichment (interaction score)
same,binding signal,[20],3.12 log2 enrichment (interaction score)
GGCUAGAACUAGUGGAUCCCCCGGCGCCCGGCGGCUCGAGCCCGGGUAAGCGUAAAUAGUCUGCAUGCCGCCGGGCGCCAUGCCUGCAGGUCGACUCUAGAAAACAUG,binding signal,[7],5.71 log2 enrichment (interaction score)
same,binding signal,[13],2.44 log2 enrichment (interaction score)
same,binding signal,[14],4.58 log2 enrichment (interaction score)
